The nature of assay [1]: NCI Yeast Anticancer Drug Screen. Data for the rad50 strain (AID 155).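 Further: 0% = growth of vehicle-only cultures of the same strain.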 To be noted: S. cerevisiae rad50 strain growth inhibition; at 50.0 µM; active compounds read high. Put shortly:
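Vehicle-treated cultures provide the reference for the growth inhibition reported for compound-exposed, repair-deficient yeast.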

The nature of assay [2]: NCI Yeast Anticancer Drug Screen. Data for the mec2-1 strain (AID 157). As to conditions: S. cerevisiae mec2-1 strain, at 50.0 µM, active compounds read high. The method, boiled down:
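Strain: mec2-1 (DNA repair/cell cycle alteration). Compound exposure, then growth measured; inhibition expressed relative to vehicle.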

The nature of assay [3]: NCI Yeast Anticancer Drug Screen. Data for the sgs1 mgt1 strain (AID 161).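 Further: 0% = growth of cultures given vehicle only.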 As to conditions: S. cerevisiae sgs1 mgt1 strain, at 50.0 µM, active compounds read high. The method, boiled down:
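Test agents were incubated with a DNA-repair-mutant yeast strain. Growth was then read and compared against vehicle-treated controls.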

Assay [4] can be described thus: NCI Yeast Anticancer Drug Screen. Data for the bub3 strain (AID 167). As to conditions: S. cerevisiae bub3 mutant strain, at 50.0 µM, active compounds read high. The method, boiled down: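 Mutant yeast screening strain plus compound; vehicle-treated cultures serve as the 0% inhibition reference.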
The nature of assay [5]: NCI Yeast Anticancer Drug Screen. Data for the mlh1 rad18 strain (AID 175). To be noted: S. cerevisiae mlh1 rad18 strain growth inhibition; at 50.0 µM; active compounds read high. The method, boiled down: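 Read-out is yeast growth inhibition, calculated against vehicle-only controls. The compound was applied to a strain engineered with DNA damage repair alterations.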
The nature of assay [6]: NCI Yeast Anticancer Drug Screen. Data for the cln2 rad14 strain (AID 165).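 Further: 0% = growth equal to vehicle treated cultures.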 To be noted: S. cerevisiae cln2 rad14 strain, at 50.0 µM, active compounds read high. Put shortly: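 Compounds are applied to the cln2 rad14 yeast strain, and growth is then compared with that of vehicle-treated cultures to give inhibition.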

The structures appear in SMILES notation. This is part of a sample that, as a whole, favours compounds with a hit. Of some 79,000 tested, about 15% had one in any assay. Values without a mark were called inactive. Activity calls are given as the source filed them. No stated cut-off is given here; in the data, active means growth inhibition above about 70%; inactive means the rest.

With `N#CCCOC(=O)Nc1cccc(Cl)c1`, the growth inhibition in assay [1] is 41.7%; in assay [2], 15.4%; in assay [3], 27.3%; in assay [4] it was -7.2%; in assay [5], 33.6%.

In the case of `N#CCc1nc(-c2cc3ccccc3oc2=O)cs1`, the growth inhibition is 31.4% in assay [1]; 16.3% in assay [2]; -12.4% in assay [3]; 0.75% in assay [4]; -57% in assay [5].

For the compound `NC(=O)Oc1ccc(Cc2ccccc2)cc1`, the growth inhibition in assay [1] is -20.7%; in assay [2] it was -43.2%; in assay [3], -12.6%; in assay [4], -40.4%; in assay [5], -5.05%.

On to `O=C1c2cc([N+](=O)[O-])ccc2-c2c(F)cc(F)cc21`, for which the growth inhibition was -58.5% in assay [1]; -8.05% in assay [2]; 9.35% in assay [3]; -2.1% in assay [4]; -10.7% in assay [5].

As for `O=C1CC(c2ccccc2)C(c2ccccc2)C1` (stereo not given), the growth inhibition in assay [1] was 6%; in assay [2], 0.45%; in assay [3], 4.2%; in assay [4], -24.1%; in assay [5] it was -0.25%.

As for `CN1C=CCC(C=O)C1` (stereo not given), the growth inhibition in assay [1] is -13.5%; in assay [2] it was -4.5%; in assay [3], 0.05%; in assay [4] it was 1.65%; in assay [5], -7.2%.

With `O=C1C(=O)c2ccccc2C(O)=C1c1ccc(Br)cc1`, the growth inhibition was 8.85% in assay [1]; -9.5% in assay [2]; -2.8% in assay [3]; -3.65% in assay [4]; -8.9% in assay [5].

Regarding `Cc1nc(N/N=C/c2ccccc2Cl)[nH]c(=O)c1CCO`, the growth inhibition in assay [1] is -18.9%; in assay [2], -2.8%; in assay [3], -17.4%; in assay [6], 12.2%; in assay [5], 4.15%.

As for `Cc1ccc(C(C)C)cc1[N+](=O)[O-]`, the growth inhibition in assay [1] is 9.9%; in assay [2] it was -3.55%; in assay [3], -17.7%; in assay [4], -13.6%; in assay [5], -21.3%.

Consider `O=C1c2cn[nH]c2C(c2ccccc2)N1c1ccccc1` (stereo not given), for which the growth inhibition is 44.1% in assay [1]; 6.8% in assay [2]; 24.3% in assay [6]; 27.9% in assay [4]; 38.9% in assay [5].

In the case of `Cc1ccnc(N=C/C=C2/C=CC=CN2O)c1`, the growth inhibition in assay [1] is 0.25%; in assay [2] it was -9.35%; in assay [6] it was 5.55%; in assay [4] it was -8.45%; in assay [5] it was -11.8%.

In the case of `CC(=O)Oc1c(OC(C)C)c(C)c(O[Si](C(C)C)(C(C)C)C(C)C)c2[nH]c3ccccc3c12`, the growth inhibition was 33.9% in assay [1]; -5.05% in assay [2]; -10.9% in assay [6]; -12.4% in assay [4]; -29.7% in assay [5].

`O=C1c2cccc(O)c2C(=O)c2c(OC3OC(CO)C(OC4OC(CO)C(O)C(O)C4O)C(O)C3O)cccc21` (stereo not given): the growth inhibition in assay [1] was 94.2% (active); in assay [2] it was 36.2%; in assay [6], -5.55%; in assay [4] it was 4.15%; in assay [5] it was 31.4%.

In the case of `CC1C2(C)OCC(C#N)(C(=N)O2)C1(C#N)C#N` (stereo not given), the growth inhibition in assay [1] is 21.2%; in assay [2] it was 12.2%; in assay [6], -18.3%; in assay [4], -40%; in assay [5] it was 3.65%.

For `O=[N+]([O-])c1ccc(N/N=C2/CC(c3ccccc3)C(c3ccccc3)=C2Cl)c([N+](=O)[O-])c1` (stereo not given), the growth inhibition in assay [1] is 26.2%; in assay [2], 15.6%; in assay [6] it was 24.4%; in assay [4], -1.75%; in assay [5], 15.7%.

In the case of `O=C(Nc1cccc(F)c1)Sc1ccc(Cl)cc1`, the growth inhibition in assay [1] is 55%; in assay [2], 53.9%; in assay [6], 34%; in assay [4], 56.4%; in assay [5], 41%.

Turning to `N=C(N)N1CCC(N2CCOCC2)CC1`, the growth inhibition in assay [1] was 14.7%; in assay [2] it was -18.4%; in assay [6] it was -24.4%; in assay [4] it was 4.75%; in assay [5], -52.5%.

For `CCOC(=O)C(C)CC(C)C(=O)OCC` (stereo not given), the growth inhibition in assay [1] was 20.6%; in assay [2], -26%; in assay [6] it was -2.85%; in assay [4], 9.9%; in assay [5], 2.5%.

Consider `CS(=O)CC(=N\N)/C(CS(C)=O)=N/N` (stereo not given), for which the growth inhibition was -60% in assay [1]; -20.8% in assay [2]; -21.4% in assay [6]; -1.15% in assay [4]; -5.75% in assay [5].

As for `CCCC(=O)C(CC)C(=O)OCC` (stereo not given), the growth inhibition in assay [1] was -8.7%; in assay [2] it was -1.35%; in assay [6], -9.8%; in assay [4], -0.25%; in assay [5] it was 11.4%.

Consider `Cc1c(C(=O)O)c2ccccc2[nH]c1=O`, for which the growth inhibition is -2.85% in assay [1]; -1.25% in assay [2]; -40% in assay [6]; -13.2% in assay [4]; 2.5% in assay [5].

For `O=C(O)COc1ccc(F)c(F)c1F`, the growth inhibition in assay [1] was -16.1%; in assay [2], 4.5%; in assay [6], -9.6%; in assay [4] it was -2.75%; in assay [5], -20.1%.

Take `Nc1cccc(=O)[nH]1`: the growth inhibition in assay [1] was 6.3%; in assay [2], -10.2%; in assay [6], 3.7%; in assay [4] it was 9.45%; in assay [5] it was -3.85%.

Turning to `Cc1ccc([Se](=C(C(=O)c2ccccc2)C(=O)c2ccccc2)c2ccc(C)cc2)cc1`, the growth inhibition in assay [1] is 82.4% (active); in assay [2] it was 11.7%; in assay [6], 9.85%; in assay [4], 4.95%; in assay [5], 54.6%.
